Laboratory results published in PubChem BioAssay AID488890 (Southern Research Specialized Biocontainment Screening …, 2010).
Hit rate of the full screen: of about 320,000 compounds, about 1,300 (0.41%) were called active. Inconclusive results (about 3%) are left out. No rule for the calls is given here. The list is a sample of the results. Potency and affinity values are given separately.

Test: growth inhibition of non-replicating M. tuberculosis (AID 488890);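 also: plate controls were DMSO cells for no effect and high antibiotic wells for full effect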
Conditions: Mycobacterium tuberculosis non-replicating, at 25 µM, stronger effect = higher value

SMILES | inhibition [%]
CCN(C[C@H]1N[C@@](C)(C(=O)OC)[C@H]2C(=O)N(C)C(=O)[C@@H]12)S(=O)(=O)c1ccc(OC)cc1 | 9.25
COC(=O)COc1ccccc1/C=C1/NC(=O)NC1=O | 5
COC(=O)COc1ccccc1C(N)=O | 2.19
CCC(CC)NC(=O)COc1ccc(OC)cc1C=O | -3.52
COC(=O)COc1cc(Cl)c(C=O)cc1OC | 65.7
COc1cccc(OC)c1C(=O)Nc1ccccc1C(=O)N1CCCCCC1 | 1.4
NC(=O)CCN(C(=O)c1cccc(S(=O)(=O)N2CCc3ccccc32)c1)c1ccccc1 | 24.7
CCOc1ccc(CC(=O)Nc2nccs2)cc1 | 3.37
COc1cccc(OCC(=O)NNC(=O)c2cccs2)c1 | 88.2
CCOc1ccc(S(=O)(=O)N(C)c2ccc(OCC(=O)Nc3nccs3)cc2)cc1 | 20.7
O=C(COc1ccccc1)Nc1ccncc1 | 49.4
O=C(COc1ccccc1)Nc1nccs1 | 50.5
COc1ccc(OCC(=O)Nc2ccncc2)cc1 | 67
C/C(=N\NC(=O)COc1ccc2ccccc2c1)c1cccs1 | 1.6
O=C(COc1ccc2ccc(=O)oc2c1)Nc1nccs1 | 9.82
CCc1cccc(OCC(=O)Nc2c[nH]c(=O)[nH]c2=O)c1 | -17.2

SMILES | inhibition [%]
COc1ccc(N2CC(NS(=O)(=O)c3cccs3)CC2=O)cc1 (configuration not stated) | -13.6
CCOc1ccc(NC(=O)CSc2nnc(C(C)C)n2CC)cc1 | 11.7
CCn1cc(/C=C(\NC(=O)c2ccccc2F)C(=O)NCCCn2ccnc2)c2ccccc21 | 14.8
COc1ccc(NC(=O)CSc2nc(-c3ccco3)nc3cc(=O)[nH]n23)cc1Cl | 14.5
CCCN(Cc1nnc(-c2ccccc2Cl)o1)C(=O)c1ccc(C)c(S(=O)(=O)N2CCOCC2)c1 | -1.62
CC(=O)C[C@@H](O)CC(=O)[C@@H]1OC(=O)CCCCCCCc2ccccc21 | 4.28
Cc1ccc(C(=O)Nc2scc(-c3ccccc3)c2C(=O)O)cc1 | 67.7
CCOC(=O)c1c(C)[nH]c(C=O)c1Cc1cccc(Cl)c1 | 22.5
NC(=O)c1ccccc1NC(=S)NC(=O)c1ccc(Br)o1 | 13.4
Cc1cc(C)cc(OCC(=O)Nc2ccncc2)c1 | 2.54
Cc1cc(OCC(=O)Nc2ccncc2)cc(C)c1Br | 62.5
Cc1ccc(OCC(=O)Nc2ccncc2)cc1 | 76.7
Cc1cc(OCC(=O)Nc2ccncc2)c(C)cc1Br | 68
O=C(CNc1ccc2ccccc2c1)N/N=C/c1ccccn1 | 56.7
O=C(COc1ccc([N+](=O)[O-])cc1)N/N=C/c1ccccn1 | 64.7
COC(=O)COc1ccc(/C=N/NC(=O)c2ccc(N(Cc3ccccc3)S(C)(=O)=O)cc2)cc1 | 64.2
